These compounds were tested against Follistatin-related protein 3 (Homo sapiens) (UniProt O95633) (assay: compounds binding follistatin-related protein 3 – biochemical, small-molecule microarray, 635 nm fluorescence, primary screen (AID 1105;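 note: score merges emission near 667 nm and signal to noise per printed spot across three slides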)). Settings: FSTL3 binding, higher = more signal.
Chain of Follistatin-related protein 3 (Homo sapiens) (O95633 whole entry, looked up): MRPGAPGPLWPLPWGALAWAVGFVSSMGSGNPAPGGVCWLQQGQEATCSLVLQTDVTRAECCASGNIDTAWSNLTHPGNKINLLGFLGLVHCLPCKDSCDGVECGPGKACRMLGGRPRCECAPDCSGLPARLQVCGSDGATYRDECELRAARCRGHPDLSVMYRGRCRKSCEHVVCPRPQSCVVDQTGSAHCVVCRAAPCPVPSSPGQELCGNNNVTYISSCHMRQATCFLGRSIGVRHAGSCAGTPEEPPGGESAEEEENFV
With `CO[C@H]1COC(=O)CC=C[C@@H](C)COC(=O)[C@H]2CCCN2C(=O)CC=C[C@H]1C` the composite z-score was 1.45. `CC(C)=CCCC(C)=CCON=C1[C@H]2CCn3c(=O)n(-c4ccccc4)c(=O)n3[C@H]2[C@H](O)[C@@H]2O[C@H]12` showed a composite z-score of 1.25. `COc1ccc(O[C@H]2C=C[C@@H](c3ccccc3)O[C@@H]2COC(=O)NCc2cccc3ccccc23)cc1` showed a composite z-score of 0.1. In the case of `C#CCCCON=C1[C@H]2CCn3c(=O)n(Cc4cc5c(cc4Cl)OCO5)c(=O)n3[C@H]2[C@H](O)[C@@H]2O[C@H]12`, the composite z-score is reported as 0.641. `COC(=O)[C@@H]1CC[C@H](C)[C@@H](c2ccc(C)cc2)N1C(=O)c1ccc(C=NOC[C@@H](O)[C@H]2O[C@@H]3OC(C)(C)O[C@@H]3[C@H]2O)cc1` gave a composite z-score of 0.543. `CCOC(=O)[C@H](CC(C)C)NC(=O)CCC1CC(OC(=O)NCc2ccc3c(c2)OCO3)CC2(CCCC(COC(=O)NCCc3ccc(Cl)cc3)O2)O1` (some centres undefined) was tested, and the composite z-score was 0.829. `CCOC(=O)[C@H](Cc1ccccc1)NC(=O)CCC1CC(OC(=O)NCCc2ccc(F)cc2)CC2(CCCC(COC(=O)NCCOc3ccccc3)O2)O1` (some centres undefined) was tested, and the composite z-score was 1.31. `CC(C)=NOC(C)CN1CCCc2nc(C)c(C)cc21` (centres undefined) was tested, and the composite z-score was 1.16. For `CCOC(=O)[C@H](Cc1ccccc1)NC(=O)CCC1CC(OC(=O)NCc2ccc3c(c2)OCO3)CC2(CCCC(COC(=O)NCCOC)O2)O1` (some centres undefined), the composite z-score was 1.01. Compound `CC(CCC(=O)OC[C@H]1O[C@H](C#Cc2ccccc2)C=C[C@@H]1Oc1ccc(C)cc1)=NO[C@H](C)c1cn([C@@H]2COC[C@H]2O)nn1` has a composite z-score of 0.22. For `CCN1C(C)=C(C(=O)OC)[C@@H](c2ccccc2)N2C(=O)[C@](O)(C(=O)OC)CC(C(C)=O)=C12`, the composite z-score was 0.557. Compound `CCOC(=O)CCN1C(=O)[C@H]2[C@H]3[C@H](O)[C@H](O)CC(=NO[C@@H]4O[C@H](CO)[C@@H](O)[C@H](O)[C@H]4O)[C@H]3CC[C@H]2C1=O` has a composite z-score of 0.231. `CCC1=NOC(CCC2CC(OC(=O)NCc3cccc4c3OCO4)CC3(CCCC(COC(=O)NCCc4ccc(Cl)cc4)O3)O2)C1` (centres undefined) was tested, and the composite z-score was 0.147. With `CC(C)=CCCC(C)=CCON=C1C[C@@H](O)[C@@H](O)[C@@H]2[C@@H]3C(=O)N(C4CCCCC4)C(=O)[C@@H]3CC[C@H]12` the composite z-score was 1.11. `COC(=O)[C@@H]1CC[C@H](C)[C@@H](c2ccc(C)cc2)N1C(=O)c1ccc(C=NO[C@@H](C)c2cc(-c3c(C)cc(C)cc3C)no2)cc1` was tested, and the composite z-score was 0.242. `CCN1C(=O)[C@H]2[C@H]3[C@H](O)[C@H](O)CC(=NO[C@H](C)c4cn([C@@H]5COC[C@H]5O)nn4)[C@@H]3CC[C@H]2C1=O` showed a composite z-score of -0.169. For `CC(C)=NOC[C@@H](O)[C@H]1O[C@@H]2OC(C)(C)O[C@@H]2[C@H]1O`, the composite z-score was 0.434. Compound `COc1ccc(COC(=O)NN=C2C[C@@H](O)[C@@H](O)[C@@H]3[C@@H]4C(=O)N(C[C@@H]5CCCO5)C(=O)[C@@H]4CC[C@@H]23)cc1` has a composite z-score of -0.139. `COc1ccc(O[C@H]2C=C[C@@H](c3ccccc3)O[C@@H]2CON=C(C)CCN2CCCc3nc(C)c(C)cc32)cc1` showed a composite z-score of 0.616. `CCc1cc2c(nc1CC)CCN(CCC(C)=NOCC[C@@H]1C=C[C@H](OC(C)=O)[C@@H](COC(C)=O)O1)C2` showed a composite z-score of 0.332. In the case of `CCOC(=O)[C@H](CC(C)C)NC(=O)CCC1CC(OC(=O)NCCc2ccc(F)cc2)CC2(CCCC(COC(=O)NCCCN3CCCC3=O)O2)O1` (some centres undefined), the composite z-score is reported as 0.572. `COc1ccc(COC(=O)NN=C2C[C@@H](O)[C@@H](O)[C@@H]3[C@@H]4C(=O)N(Cc5ccc6c(c5)OCO6)C(=O)[C@@H]4CC[C@H]23)cc1` gave a composite z-score of -0.152. `CC(CCN1CCCCc2nc(C)c(C)cc21)=NOC[C@@H](O)[C@H]1O[C@@H]2OC(C)(C)O[C@@H]2[C@H]1O` was tested, and the composite z-score was 0.718. `O=C1[C@H]2CCn3c(=O)n(-c4ccccc4)c(=O)n3[C@H]2[C@H](O)[C@@H]2O[C@H]12` showed a composite z-score of 0.148. Compound `CC(C)=NO[C@H](C)c1cn([C@@H]2COC[C@H]2O)nn1` has a composite z-score of 0.67. `CC(CCN1CCc2nc(-c3ccccc3)c(-c3ccccc3)cc2C1)=NO[C@@H](C)c1cc(-c2c(C)cc(C)cc2C)no1` gave a composite z-score of -0.601. `CC(C)CN1CCc2nc(-c3ccccc3)c3c(c2C1)CO[C@@H](C)C3` showed a composite z-score of 1.05. With `CCOC(=O)CCN1C(=O)[C@H]2[C@H]3[C@H](O)[C@H](O)CC(=NOCC=C(C)CCC=C(C)C)[C@@H]3CC[C@H]2C1=O` the composite z-score was 0.825. `CON=C[C@@H](OC)[C@H](C)C=CCC(=O)OC` gave a composite z-score of -0.23.
